PubChem BioAssay (NCATS)
Inconclusive results are not listed. Active and inactive are the calls of the source. The call rests on the fitted dose curve; in most records, active means well fitted curve in the direction sought with a large enough effect; inconclusive means small, poorly fitted or top-dose-only effect, or another doubt; inactive means no such curve, though single readings can be large; an effect the other way counts as inactive or inconclusive.

How the values were obtained:
[1] = target: Phospholipid hydroperoxide glutathione peroxidase GPX4 (Homo sapiens) (UniProt P36969); test: Primary qHTS Assay for Inhibitors of Recombinant Selenoprotein Glutathione Peroxidase 4 (GPX4) (AID 1845192); further: nearly all actives have a fitted effect of over 65% in size
Procedure, shortened: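 NADPH consumption, followed by fluorescence at 340/450 nm between 0 and 15 min, reports GPX4 activity via coupled glutathione reductase (100 nM). Enzyme 200 nM was pre-exposed to compound 30 min; 0.5 mM cumene hydroperoxide and 1 mM GSH served as substrates.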

[2] = Quantitative High-Throughput drug screen in 47 multiple myeloma cell lines against the NCATS MIPE library collection: Delta47_JCRB cell viability assay (AID 1918925; further: nearly all actives have a fitted effect of over 45% in size; further: potency means the concentration at half of the fitted maximal effect)
Procedure, shortened: (§1)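 qHTS of the MIPE 4.0 collection: 500 myeloma cells/well, 48 h drug exposure at 37C in 5% CO2, then CellTiter-Glo for 5 min at room temperature before luminescence reading.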

[3] = Quantitative High-Throughput drug screen in 47 multiple myeloma cell lines against the NCATS MIPE library collection: EJM_DSMZ cell viability assay (AID 1918926; further: nearly all actives have a fitted effect of over 30% in size; further: potency means the concentration at half of the fitted maximal effect)
Procedure, shortened: as §1

[4] = Quantitative High-Throughput drug screen in 47 multiple myeloma cell lines against the NCATS MIPE library collection: AMO1_DSMZ cell viability assay (AID 1918927; further: nearly all actives have a fitted effect of over 30% in size; further: potency means the concentration at half of the fitted maximal effect)
Procedure, shortened: as §1

[5] = Quantitative High-Throughput drug screen in 47 multiple myeloma cell lines against the NCATS MIPE library collection: ARP1_JJKsccF8 cell viability assay (AID 1918928; further: nearly all actives have a fitted effect of over 40% in size; further: potency means the concentration at half of the fitted maximal effect)
Procedure, shortened: (§2)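 ATP readout (CellTiter-Glo), 48 h drug incubation, 37 °C/5% CO2, 500 cells per well; normalisation to DMSO (100%) and media-only (0%) controls.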

[6] = Quantitative High-Throughput drug screen in 47 multiple myeloma cell lines against the NCATS MIPE library collection: ARD_JJKsccE7 cell viability assay (AID 1918929; further: potency means the concentration at half of the fitted maximal effect)
Procedure, shortened: as §1

[7] = Quantitative High-Throughput drug screen in 47 multiple myeloma cell lines against the NCATS MIPE library collection: Karpas620_DSMZ cell viability assay (AID 1918959); further: nearly all actives have a fitted effect of over 30% in size; further: potency means the concentration at half of the fitted maximal effect
Procedure, shortened: (§3)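 Luminescent ATP measurement with CellTiter-Glo gives viability, scaled between DMSO-only wells (100%) and media-only wells (0%). Cells, 500 per well, faced library compounds for 48 hours at 37C.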

[8] = Quantitative High-Throughput drug screen in 47 multiple myeloma cell lines against the NCATS MIPE library collection: KMM1_JCRB cell viability assay (AID 1918960); further: nearly all actives have a fitted effect of over 30% in size; further: potency means the concentration at half of the fitted maximal effect
Procedure, shortened: as §2

[9] = Quantitative High-Throughput drug screen in 47 multiple myeloma cell lines against the NCATS MIPE library collection: JIM3_ECACC cell viability assay (AID 1918963; further: nearly all actives have a fitted effect of over 35% in size; further: potency means the concentration at half of the fitted maximal effect)
Procedure, shortened: as §3

[10] = Quantitative High-Throughput drug screen in 47 multiple myeloma cell lines against the NCATS MIPE library collection: JIM1_ECACC cell viability assay (AID 1918964; further: potency means the concentration at half of the fitted maximal effect)
Procedure, shortened: as §1

[11] = Quantitative High-Throughput drug screen in 47 multiple myeloma cell lines against the NCATS MIPE library collection: INA6_PLB cell viability assay (AID 1918965; further: nearly all actives have a fitted effect of over 55% in size; further: potency means the concentration at half of the fitted maximal effect)
Procedure, shortened: (§4)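 Steps: seed 500 cells per well; pin-transfer MIPE 4.0 library; incubate 48 h at 37C, 5% CO2, humidified; add CellTiter-Glo, 5 min room temperature; read luminescence.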

[12] = target: Luciferin 4-monooxygenase (Photinus pyralis) (UniProt P08659); test: Primary firefly luciferase (FLuc) qHTS assay for identification of artifact compounds. (AID 1845220); further: nearly all actives have a fitted effect of over 60% in size; further: potency means the concentration at half of the fitted maximal effect
Procedure, shortened: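 FLuc 10 nM; luciferin 10 uM; ATP 10 uM; Tris-acetate pH 7.6, Mg-acetate 10 mM; 15 min RT preincubation; 5 min reaction; luminescence.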

[13] = Primary fluorescence-based thiol-reactive (MSTI) qHTS assay for identification of artifact compounds. (AID 1845221);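 further: thiol-reactive compounds lower the probe fluorescence signal; nearly all actives have a fitted effect of over 65% in size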
Procedure, shortened: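 One-hour, room-temperature, dark incubation of compound with 4 uM MSTI in PBS (pH 7.4, 2% DMSO) precedes a fluorescence read at 525 nm excitation, 598 nm emission; Hill-equation fitting yields concentration-response values.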

[14] = test system: Nanoluciferase (engineered Oplophorus gracilirostris luciferase); test: Primary Nanoluciferase (NLuc) qHTS assay for identification of artifact compounds. (AID 1845222);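 further: NLuc secreted into diluted conditioned medium of S16 cells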
Procedure, shortened: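 NLuc from S16 cell medium (1:55) plus test compounds, 15 min, room temperature. Luminescence after Nano-Glo (1:100) addition, 5 min.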

[15] = Primary redox qHTS assay for identification of artifact compounds. (AID 1845223)
Procedure, shortened: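 Amplex Red (25 uM) and HRP (250 mU/mL) in HBSS, with compounds for 15 min, then 250 uM DTT for 30 min, room temperature, dark. Fluorescence 525/598 nm read; normalized to DMSO and 10 uM DA3003; Hill fit.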

[16] = Quantitative High-Throughput drug screen in 47 multiple myeloma cell lines against the NCATS MIPE library collection: FR4_PLB cell viability assay (AID 1918924; further: nearly all actives have a fitted effect of over 35% in size; further: potency means the concentration at half of the fitted maximal effect)
Procedure, shortened: as §3

[17] = Quantitative High-Throughput drug screen in 47 multiple myeloma cell lines against the NCATS MIPE library collection: KHM11_PLB cell viability assay (AID 1918962); further: nearly all actives have a fitted effect of over 35% in size; further: potency means the concentration at half of the fitted maximal effect
Procedure, shortened: as §3

[18] = Quantitative High-Throughput drug screen in 47 multiple myeloma cell lines against the NCATS MIPE library collection: JJN3_DSMZ cell viability assay (AID 1918966; further: nearly all actives have a fitted effect of over 50% in size; further: potency means the concentration at half of the fitted maximal effect)
Procedure, shortened: as §1

[19] = Quantitative High-Throughput drug screen in 47 multiple myeloma cell lines against the NCATS MIPE library collection: Karpas417_ECACC cell viability assay (AID 1918961); conditions: Karpas417 myeloma viability, CellTiter-Glo ATP luminescence, 48 h; viability (% of DMSO): at 45.8 µM (top of the series); further: potency means the concentration at half of the fitted maximal effect
Procedure, shortened: as §4

Measured: Potency

Chain of Phospholipid hydroperoxide glutathione peroxidase GPX4 (Homo sapiens) (P36969 whole entry, looked up): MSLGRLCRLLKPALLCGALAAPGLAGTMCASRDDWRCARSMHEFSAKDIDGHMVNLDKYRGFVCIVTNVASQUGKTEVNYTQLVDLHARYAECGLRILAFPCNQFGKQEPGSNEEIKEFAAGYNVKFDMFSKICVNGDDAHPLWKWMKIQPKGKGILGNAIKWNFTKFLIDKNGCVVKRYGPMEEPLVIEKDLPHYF

C[C@H](NC(=O)C(=O)Nc1ccccc1C(C)(C)C)C(=O)N[C@@H](CC(=O)O)C(=O)COc1c(F)c(F)cc(F)c1F
inactive: [1] | [2] | [3] | [9]
active: [4] 4.69 µM | [5] 14.8 µM | [6] 1.18 µM | [7] 2.64 µM | [8] 1.66 µM | [10] 4.18 µM | [11] 18.7 µM

NC(=O)c1ccc2nc(-c3ccc(Oc4ccc(Cl)cc4)cc3)[nH]c2c1
active: [12] 3.38 µM | [16] 0.166 µM | [2] 0.0264 µM | [4] 1.48 µM | [6] 5.9 µM | [8] 0.469 µM | [17] 0.0083 µM | [9] 0.105 µM | [11] 0.0209 µM
inactive: [13] | [14] | [15] | [3]

COc1ccc(-c2coc3cc(O)cc(O)c3c2=O)cc1
inactive: [1] | [16] | [2] | [5] | [9] | [18]
active: [7] 18.7 µM

CN(C)Cc1ccc(-c2nc3cccc4c3n2CCNC4=O)cc1
inactive: [12] | [13] | [14] | [15]
active: [16] 23.5 µM | [2] 23.5 µM | [3] 20.9 µM | [4] 18.7 µM | [6] 29.6 µM | [7] 23.5 µM | [8] 18.7 µM | [19] 14.8 µM | [17] 11.8 µM | [9] 20.9 µM | [10] 11.8 µM

C[N+]1(C)[C@@H]2CC(OC(=O)[C@H](CO)c3ccccc3)C[C@H]1[C@H]1O[C@@H]12 (stereo not given in full)
inactive: [16] | [2] | [3] | [4] | [7] | [8] | [10]

CON=C(C(=O)N[C@@H]1C(=O)N2C(C(=O)OCOC(=O)C(C)(C)C)=C(C=Cc3scnc3C)CS[C@H]12)c1csc(N)n1
inactive: [16] | [2] | [3] | [4] | [5] | [9]
active: [7] 16.6 µM | [17] 18.7 µM | [11] 18.7 µM

CCOC1OC(=O)C[C@H]1NC(=O)[C@@H]1CCCN1C(=O)[C@@H](NC(=O)c1ccc(N)c(Cl)c1)C(C)(C)C (stereo not given in full)
active: [4] 18.7 µM | [6] 20.9 µM | [7] 4.69 µM | [8] 29.6 µM
inactive: [16] | [2] | [3] | [19] | [9]

NC[C@@H]1O[C@@H](O[C@H]2[C@@H](O)[C@H](O[C@@H]3[C@@H](O)[C@@H](N)C[C@H](N)[C@H]3O[C@H]3O[C@H](CN)[C@@H](O)[C@@H](O)[C@H]3N)O[C@H]2CO)[C@H](N)[C@@H](O)[C@@H]1O
not listed: [1] | [7] | [12] | [13] | [14] | [15] | [19]
inactive: all other assays above

Oc1ccc(C2CCN(c3ccnc4ccccc34)CC2)cc1O
inactive: [1]
active: [16] 14.8 µM | [2] 9.35 µM | [4] 18.7 µM | [5] 23.5 µM | [7] 16.6 µM | [17] 8.33 µM | [9] 11.8 µM | [11] 7.43 µM

O=C(O)c1cc(O)c2c(c1)C(=O)c1cccc(O)c1C2=O
active: [5] 34 µM
inactive: [1] | [6] | [9]

CO[C@H]1C=CC=C(C)C(=O)NC2=CC(=O)C(NCCN(C)C)=C(C[C@@H](C)C[C@H](OC)[C@@H](O)[C@@H](C)C=C(C)[C@@H]1OC(N)=O)C2=O
active: [16] 0.166 µM | [2] 0.0469 µM | [3] 1.48 µM | [4] 0.0469 µM | [5] 0.0118 µM | [6] 0.001 µM | [7] 0.296 µM | [8] 0.0526 µM | [17] 0.0372 µM | [9] 0.0743 µM | [10] 0.0209 µM | [11] 0.0235 µM | [18] 0.0296 µM

O=C(O)CCC1CCC(c2cc(F)ccc2F)(S(=O)(=O)c2ccc(Cl)cc2)CC1 (stereo not given)
active: [2] 5.9 µM | [4] 5.9 µM | [6] 14.8 µM | [8] 16.6 µM | [11] 3.32 µM
inactive: [1] | [16] | [3] | [5] | [9] | [18]

Cc1ccn(-c2ccc(-c3ncco3)cc2)c(=O)c1-c1ccc2nc(N)ncc2c1
active: [4] 14.8 µM | [9] 10.5 µM
inactive: [12] | [13] | [14] | [16] | [3] | [5]

O=c1ccn([C@@H]2O[C@H](CO)[C@H](O)[C@H]2O)c(=O)[nH]1
inactive: [16] | [3] | [7] | [8] | [17] | [9] | [11] | [18]

O=C1C[C@@H](c2ccc(O)cc2)Oc2cc(O)cc(O)c21
inactive: [16] | [2] | [3] | [5] | [17] | [9] | [10]

CCN(CC)CCOc1ccc(C(=C(Cl)c2ccccc2)c2ccccc2)cc1
inactive: [16] | [5] | [9] | [11]
active: [4] 18.7 µM

COC(=O)N[C@H](C(=O)N1CCC[C@@H]1c1ncc(-c2ccc(-c3ccc(-c4cnc([C@@H]5CCCN5C(=O)[C@@H](NC(=O)OC)C(C)C)[nH]4)cc3)cc2)[nH]1)C(C)C
active: [16] 23.5 µM | [2] 20.9 µM | [6] 23.5 µM | [7] 16.6 µM | [9] 18.7 µM | [10] 20.9 µM | [18] 23.5 µM
